Source: PubChem BioAssay (Tox21)
Records with an inconclusive call do not appear. The source made the active and inactive calls. Unless noted, calls follow the shape of the dose curve; as a rule, active = well fitted curve in the direction sought with a large enough effect in the repeat runs; inconclusive = weak or mixed curves; inactive = no such curve, though single readings can be large; an effect the other way counts as inactive or inconclusive.

Columns and labels:
[1] = qHTS assay to identify small molecule antagonists of the glucocorticoid receptor (GR) signaling pathway - cell viability counter screen (AID 720693); settings: GR-bla HeLa viability, CellTiter-Glo luminescence, 18 h, with 5 nM dexamethasone present; series mostly up to 58.5 µM; also: nearly all actives have a fitted effect of over 55% in size
[2] = qHTS assay for identifying genotoxic compounds that show differential cytotoxicity against isogenic chicken DT40 cell lines with known DNA damage response pathways - Rad54/Ku70 mutant cell line (AID 743015); settings: DT40 Rad54/Ku70 mutant viability, CellTiter-Glo, 40 h; series mostly up to 66.8 µM; also: nearly all actives have a fitted effect of over 60% in size; also: potency is read from the fitted curve at half-maximal effect
[3] = qHTS assay to identify small molecule antagonists of the androgen receptor (AR) signaling pathway - cell viability counter screen (AID 743033; also: nearly all actives have a fitted effect of over 45% in size; also: potency is read from the fitted curve at half-maximal effect); settings: AR-bla HEK293 viability, CellTiter-Glo luminescence, 16 h; series mostly up to 58.5 µM
[4] = qHTS assay to identify small molecule antagonists of the androgen receptor (AR) signaling pathway using the MDA cell line - cell viability counter screen (AID 743041; also: nearly all actives have a fitted effect of over 45% in size; also: potency is read from the fitted curve at half-maximal effect); settings: MDA-kb2 viability, CellTiter-Fluor, 16 h, cells co-treated with R1881 androgen agonist; series mostly up to 70.3 µM
Procedure, shortened: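 MDA-kb2 AR-luc cells (MMTV-luciferase, AR/GR responsive) treated with compounds plus R1881 agonist for 16 h at 37C. CellTiter-Fluor added at 15.5 h; fluorescence read after 30 min in the same wells.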

[5] = target: Androgen receptor (Homo sapiens) (UniProt P10275); test: qHTS assay to identify small molecule agonists of the androgen receptor (AR) signaling pathway using the MDA cell line (AID 743040; also: nearly all actives have a fitted effect of over 20% in size; also: potency is read from the fitted curve at half-maximal effect); settings: MDA-kb2 AR-luc cells, MMTV luciferase, 16 h; series mostly up to 70.3 µM
Androgen receptor (Homo sapiens), sequence (P10275 whole entry, looked up): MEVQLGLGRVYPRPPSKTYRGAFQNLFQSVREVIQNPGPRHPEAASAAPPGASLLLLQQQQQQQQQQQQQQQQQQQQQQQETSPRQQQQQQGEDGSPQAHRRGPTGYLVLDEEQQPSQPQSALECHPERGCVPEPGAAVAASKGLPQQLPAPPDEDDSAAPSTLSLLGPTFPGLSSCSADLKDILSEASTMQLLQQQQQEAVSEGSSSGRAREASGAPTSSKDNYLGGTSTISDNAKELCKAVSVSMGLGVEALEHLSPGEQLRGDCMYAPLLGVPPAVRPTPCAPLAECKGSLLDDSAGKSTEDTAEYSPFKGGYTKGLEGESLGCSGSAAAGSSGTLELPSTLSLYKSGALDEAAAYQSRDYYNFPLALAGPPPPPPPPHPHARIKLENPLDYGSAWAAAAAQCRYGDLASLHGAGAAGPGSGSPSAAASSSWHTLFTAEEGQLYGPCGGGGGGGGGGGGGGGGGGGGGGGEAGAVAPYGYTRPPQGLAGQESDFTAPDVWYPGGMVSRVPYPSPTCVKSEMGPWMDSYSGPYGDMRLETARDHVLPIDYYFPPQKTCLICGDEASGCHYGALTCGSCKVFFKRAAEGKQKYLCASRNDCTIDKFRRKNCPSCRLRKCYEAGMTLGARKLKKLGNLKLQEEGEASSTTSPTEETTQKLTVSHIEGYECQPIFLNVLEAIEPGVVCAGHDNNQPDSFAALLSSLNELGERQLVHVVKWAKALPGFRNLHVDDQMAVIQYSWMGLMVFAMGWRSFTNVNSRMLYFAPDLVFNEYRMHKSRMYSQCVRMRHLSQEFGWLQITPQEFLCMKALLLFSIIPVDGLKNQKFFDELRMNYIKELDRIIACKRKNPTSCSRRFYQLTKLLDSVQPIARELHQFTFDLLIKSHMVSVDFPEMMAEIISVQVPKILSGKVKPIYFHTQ
Procedure, shortened: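 MDA-kb2 breast carcinoma cells carrying MMTV-luciferase (responsive to AR and GR), plated 5 h then treated 16 h with compounds at 37C, 0% CO2. Read-out was ONE-Glo luminescence after 30 min at room temperature.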

[6] = target: Androgen receptor (Homo sapiens) (UniProt P10275); test: qHTS assay to identify small molecule antagonists of the androgen receptor (AR) signaling pathway using the MDA cell line (AID 743042; also: nearly all actives have a fitted effect of over 55% in size); settings: MDA-kb2 AR-luc, MMTV luciferase, R1881 antagonist, 16 h; series mostly up to 70.3 µM
Procedure, shortened: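 MDA-kb2 breast carcinoma cells carrying MMTV-luciferase (AR/GR responsive) were co-treated with compounds and the agonist R1881 for 16 h at 37C. Inhibition read as ONE-Glo luminescence; CellTiter-Fluor fluorescence measured in parallel for cytotoxicity.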

[7] = qHTS assay for identifying genotoxic compounds that show differential cytotoxicity against isogenic chicken DT40 cell lines with known DNA damage response pathways - wild type cell line (AID 743012); settings: DT40 wild type chicken cells viability, CellTiter-Glo, 40 h; series mostly up to 68.4 µM; also: potency is read from the fitted curve at half-maximal effect; nearly all actives have a fitted effect of over 60% in size
Procedure, shortened: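 Wild type DT40, 300 cells/well, ~0.5 h settle at 37 C/5% CO2; compounds in DMSO added by pintool; 40 h at 37 C/5% CO2; CellTiter-Glo, 30 min RT; luminescence.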

[8] = qHTS assay for identifying genotoxic compounds that show differential cytotoxicity against isogenic chicken DT40 cell lines with known DNA damage response pathways - Rev3 mutant cell line (AID 743014); settings: chicken DT40 Rev3-/- viability, CellTiter-Glo, 40 h; series mostly up to 68.4 µM; also: potency is read from the fitted curve at half-maximal effect; nearly all actives have a fitted effect of over 55% in size
[9] = target: Androgen receptor (Homo sapiens) (UniProt P10275); test: qHTS assay to identify small molecule antagonists of the androgen receptor (AR) signaling pathway (AID 743035; active = well fitted inhibition curve with a large enough effect in the signal ratio in the repeat runs, not every such curve was filed as active; the % refers to the signal ratio); settings: HEK293 AR-UAS-bla, R1881-stimulated, beta-lactamase FRET, 16 h; series mostly up to 58.5 µM
Procedure, shortened: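 Fluorescence from a beta-lactamase FRET substrate (LiveBLAzer B/G, 2 h, room temperature) measured inhibition of R1881-stimulated signaling in GeneBLAzer AR-UAS-bla HEK293 cells exposed to compound for 16 h at 37C.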

[10] = target: Androgen receptor (Homo sapiens) (UniProt P10275); test: qHTS assay to identify small molecule agonists of the androgen receptor (AR) signaling pathway (AID 743036; active = well fitted activation curve with a large enough effect in the signal ratio in the repeat runs, with a control signal flat, not every such curve was filed as active; the % refers to the signal ratio; also: potency is read from the fitted curve at half-maximal effect); settings: HEK293 AR-UAS-bla GripTite, beta-lactamase FRET ratio, 16 h; series mostly up to 62.4 µM
Procedure, shortened: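 Activation was read as beta-lactamase FRET signal from LiveBLAzer B/G substrate, added for 2 h at room temperature. Before that, GeneBLAzer AR-UAS-bla GripTite (HEK293) cells had 16 h compound exposure at 37C.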

Measured: Potency

COc1cc2c(cc1OC)CC(=O)N(CCCN(C)C[C@H]1Cc3cc(OC)c(OC)cc31)CC2
active: [2] 9440 nM
inactive: [1] | [3] | [4]

C[N+](C)(CCCCCC[N+](C)(C)C1c2ccccc2-c2ccccc21)C1c2ccccc2-c2ccccc21
inactive: [1] | [4]

COC(=O)[C@H]1[C@H]2C[C@@H]3c4[nH]c5cc(OC)ccc5c4CCN3C[C@H]2C[C@@H](OC(=O)/C=C/c2cc(OC)c(OC)c(OC)c2)[C@@H]1OC
inactive: [1] | [3] | [5] | [4] | [6]

Cc1cc(/C=C/c2ccc3cc(N(C)C)ccc3[n+]2C)c(C)n1-c1ccccc1
active: [3] 4560 nM | [4] 2660 nM
inactive: [1]

O=C(Nc1ccc(O)cc1)c1ccccc1O
inactive: [1] | [2] | [3] | [5] | [4] | [6]

CC(C)[C@@H](C)/C=C/[C@@H](C)[C@H]1CC[C@H]2/C(=C/C=C3\C[C@@H](O)CC[C@@H]3C)CCC[C@]12C
inactive: [1] | [3] | [4]

O=C(O)c1cc2ccccc2c(Cc2c(O)c(C(=O)O)cc3ccccc23)c1O
inactive: [1] | [2] | [3] | [4]

CC(Oc1ccccc1)C(=O)N[C@@H]1C(=O)N2[C@@H]1SC(C)(C)[C@@H]2C(=O)O (stereo not given in full)
inactive: [1] | [2] | [4]

C=CCNC1=C2C[C@@H](C)C[C@H](OC)[C@H](O)[C@@H](C)/C=C(\C)[C@H](OC(N)=O)[C@@H](OC)/C=C\C=C(/C)C(=O)NC(=CC1=O)C2=O
active: [7] 335 nM | [8] 473 nM | [2] 376 nM

O=C(OCc1ccccc1)c1cccnc1
inactive: [1] | [4]

CC(C)(CO)[C@@H](O)C(=O)NCCC(=O)NCCSSCCNC(=O)CCNC(=O)[C@H](O)C(C)(C)CO
inactive: [1] | [4]

O=C(CCCCCCCCCCCCC1CCCC1)Nc1ccc(S(=O)(=O)c2ccc(NC(=O)CCCCCCCCCCCCC3CCCC3)cc2)cc1
inactive: [1] | [2] | [3] | [4]

CCOC(=O)c1cc(-c2ccccc2)nc2ccc(C)cc12
inactive: [1] | [3] | [9] | [5] | [4] | [6]

COCC(=O)Nc1cc(Sc2ccccc2)ccc1N=C(NC(=O)OC)NC(=O)OC
inactive: [1] | [3] | [4]

O=C(O)CC/C=C\CC[C@@H]1[C@@H](N2CCCCC2)[C@@H](O)C[C@@H]1OCc1ccc(-c2ccccc2)cc1
inactive: [1] | [3] | [10] | [5] | [4] | [6]

COC(=O)CCC[N+](C)(C)C
inactive: [1] | [2] | [3] | [4]

C[C@@H]1C[C@H]2C3C[C@H](F)C4=CC(=O)C=CC4(C)[C@@]3(F)[C@@H](O)CC2(C)[C@@]1(O)C(=O)COC(=O)C(C)(C)C (stereo not given in full)
inactive: [1] | [3] | [9] | [4] | [6]
active: [10] 60.1 nM | [5] 4.7 nM

COc1cc(C)c(/C=C/C(C)=C/C=C/C(C)=C/C(=O)O)c(C)c1C
inactive: [1] | [3] | [5] | [4] | [6]

NCCC[C@H](N)C(=O)O
inactive: [1] | [3] | [4]

C=C[C@]1(C)C[C@@H](OC(=O)CO)[C@]2(C)[C@H](C)CC[C@]3(CCC(=O)[C@H]32)[C@@H](C)[C@@H]1O
inactive: [1] | [3] | [4]

CCC[C@@H]1C[C@@H](C(=O)N[C@@H]([C@H]2O[C@H](SC)[C@H](O)[C@@H](O)[C@H]2O)[C@H](C)Cl)N(C)C1
inactive: [1] | [3] | [4]

CC(=O)OCC(=O)[C@@]1(O)[C@H](C)C[C@H]2[C@@H]3C[C@H](F)C4=CC(=O)C=C[C@]4(C)[C@H]3[C@@H](O)C[C@@]21C
inactive: [1] | [3] | [6]
active: [10] 1340 nM | [5] 29.8 nM

C[C@H]1C[C@@H]2[C@H]([C@@H](O)C[C@@]3(C)[C@H]2CC[C@]3(O)C(=O)COC(=O)CCC(=O)O)[C@@]2(C)C=CC(=O)C=C12
inactive: [1] | [2] | [3] | [4]
